# Experimental data published in PubChem BioAssay AID1851 (National Center for Advancing Translational Sciences (NCATS), 2009).
# The whole screen tested about 16,000 compounds, of which about 5,800 (36%) were called active. Roughly 23% stayed inconclusive and do not appear here. Calls come from the whole dose curve; as a rule, active = well fitted curve in the direction sought with a large enough effect; inconclusive = small, poorly fitted or top-dose-only effect, or effect the other way; inactive = no such curve, though single readings can be large or run the other way. This is one part of the list.
# Target: Cytochrome P450 2C19 (Homo sapiens) (UniProt P33261)
# Sequence (P33261 whole entry, looked up): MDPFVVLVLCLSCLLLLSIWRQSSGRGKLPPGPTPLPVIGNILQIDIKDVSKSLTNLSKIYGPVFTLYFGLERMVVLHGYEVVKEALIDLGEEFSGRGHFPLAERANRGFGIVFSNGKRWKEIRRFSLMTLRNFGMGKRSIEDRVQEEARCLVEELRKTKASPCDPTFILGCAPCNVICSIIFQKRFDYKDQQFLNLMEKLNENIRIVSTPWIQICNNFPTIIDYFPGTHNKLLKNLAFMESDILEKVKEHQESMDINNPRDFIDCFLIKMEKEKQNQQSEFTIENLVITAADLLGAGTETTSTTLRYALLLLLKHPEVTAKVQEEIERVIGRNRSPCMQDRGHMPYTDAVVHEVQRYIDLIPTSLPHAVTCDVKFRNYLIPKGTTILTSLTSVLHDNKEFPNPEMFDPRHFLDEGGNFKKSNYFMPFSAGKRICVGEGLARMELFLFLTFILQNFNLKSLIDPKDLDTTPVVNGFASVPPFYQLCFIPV
# Assay: Cytochrome panel assay with activity outcomes
# Conditions: recombinant CYP, pro-luciferin dealkylation, luminescence, p450-cyp2c19; series mostly up to 57.1 µM; activity, negative = inhibition: at the top concentration
# % is set by controls: 0 for no effect and ±100 for the full control effect.
SMILES,"activity, negative = inhibition",AC50
C/C(=N\OC(=O)NC(C)C)c1sc(-c2ccc(Cl)cc2)nc1C,–,5.01 µM (active)
CC(C)Oc1cc(-n2c(=S)[nH]c3ccccc3c2=O)c(Cl)cc1Cl,–,0.224 µM (active)
c1cnc(N2CCC3(CCNCC3)CC2)nc1,-11.8% (inactive),–
COC(=O)[C@@]1(Cc2ccc(F)cc2)[C@H]2c3cc(C(=O)N(C)C)[nH]c3C[C@H]2CN1C(=O)c1ccccc1,–,20 µM (active)
OC1(c2ccc(Cl)cc2)CCN(Cc2c[nH]c3ccccc23)CC1,26.2% (inactive),–
C[C@@H]1CC[C@@H]2N(C1)C[C@H]1[C@@](O)([C@H](O)C[C@]3(O)[C@H]4CC[C@H]5[C@]6(O)O[C@]4(C[C@]13O)[C@@]5(C)CC[C@@H]6O)[C@@]2(C)O,1.59% [at 11.4 µM] (inactive),–
Cc1nc(N)sc1CCN,-29.1% (inactive),–
c1ccc(CCN2CCOCC2)nc1,1.5% [at 11.4 µM] (inactive),–
O=C1NCN(c2ccccc2)C12CCN(CCCOc1ccc(F)cc1)CC2,-16.6% (inactive),–
C[C@@]12CC[C@H]3[C@@H](CCC4=C(O)C(=O)CC[C@]43C)[C@H]1CCC2=O,-47.2% (inactive),–
Oc1ccc2c3c1O[C@@H]1c4[nH]c5c(c4C[C@@]4(O)[C@@H](C2)N(CC2CC2)CC[C@]314)C[C@]1(O)[C@@H]2Cc3ccc(O)c4c3[C@@]1(CCN2CC1CC1)[C@H]5O4,-16.2% (inactive),–
C[C@H](Br)C(=O)N[C@H](CO)C(=O)O,4.64% [at 11.4 µM] (inactive),–
COc1ccc(-n2nc(C(F)(F)F)cc2-c2ccc(Cl)cc2)cc1,–,7.94 µM (active)
O=[N+]([O-])c1cc(-c2ccc([As](=O)(O)O)cc2)ccc1[As](=O)(O)O,22.9% [at 11.4 µM] (inactive),–
O=C(Oc1ccc(S(=O)(=O)F)cc1F)c1ccccc1Cl,11.2% [at 11.4 µM] (inactive),–
C[C@@H]1O[C@@H](O[C@H]2C[C@@H](O)[C@]3(CO)[C@@H]4[C@@H](O)C[C@]5(C)[C@H](C6=CC(=O)OC6)CC[C@@]5(O)[C@H]4CC[C@@]3(O)C2)[C@H](O)[C@H](O)[C@@H]1O,-5.19% (inactive),–
CC(=O)NBr,-7.32% (inactive),–
c1csc(CN2CCC3(CCNCC3)CC2)n1,–,inactive
C[C@@H]1O[C@H](O[C@@H]2CC[C@@]3(C=O)[C@H]4CC[C@@]5(C)[C@@H](C6=CC(=O)OC6)CC[C@@]5(O)[C@@H]4CC[C@]3(O)C2)C[C@H](O)[C@@H]1O,17.6% [at 25.6 µM] (inactive),–
CC1=NN(c2ccccc2)C(=O)[C@@H]1N=Nc1ccc([As](=O)(O)O)c(O)c1,22.8% [at 11.4 µM] (inactive),–
C=CCN1C[C@H](C)N([C@H](c2ccc(C(=O)N(CC)CC)cc2)c2cccc(O)c2)C[C@H]1C,-25% (inactive),–

SMILES,"activity, negative = inhibition",AC50
CCN(CC)C(=O)N[C@H]1C[C@H]2c3cccc4[nH]cc(c34)C[C@@H]2N(C)C1,-1.43% (inactive),–
COc1ccc2[nH]cc(CCN)c2c1,-24.4% (inactive),–
CN1CCN(c2ccc([N+](=O)[O-])c(N/N=C3\CN4CCC3CC4)c2)CC1,–,7.08 µM (active)
Cc1ccc(C2(c3ccc(C)c(O)c3C)CCN(C)CC2)c(C)c1O,2.67% [at 11.4 µM] (inactive),–
C[C@]1(O)CC[C@H]2[C@@H]3[C@@H](O)CC4=CC(=O)CC[C@@]4(C)[C@H]3CC[C@]21C,12.3% [at 11.4 µM] (inactive),–
CC[C@H](Oc1ccc(Cl)cc1)C(=O)OC1C[C@H]2CC[C@@H](C1)N2C (stereo partly specified),–,0.0158 µM (active)
CC(C)=C[C@H]1[C@@H](C(=O)OCc2cc3c(cc2Cl)OCO3)C1(C)C,–,1.58 µM (active)
N[C@H](C(=O)O)c1cc(=O)[nH]o1,-5.58% (inactive),–
COc1cc(C(=O)OC2C[C@H]3CC[C@@H](C2)N3C)ccc1O (stereo partly specified),-26.6% [at 25.6 µM] (inactive),–
CS(=O)(=O)Nc1ccc(Cc2noc(-c3ccc4[nH]cc(CCN)c4c3)n2)cc1,–,15.8 µM (active)
CN1CC[C@@]2(CCCN(C(=O)Oc3ccccc3)C2)C1,-1.21% (inactive),–
Cc1cc[c]([Sb]2[O][C@H]([C@H](O)[C@H](O)C(=O)O)[C@@H](CO)[O]2)cc1,30.4% [at 11.4 µM] (inactive),–
COc1cc2c(cc1OC)[C@@]13CCN4C=C5CCO[C@H]6CC(=O)N2[C@@H]1[C@@H]6[C@H]5C[C@H]43,32% [at 11.4 µM] (inactive),–
O=C(O)/C=C\c1ccc[c]([Sb](=[O])([OH])[OH])c1,-11.2% [at 11.4 µM] (inactive),–
C[C@H](c1ccccc1)N1CCN([C@@H](C)c2ccccc2)CC1,-29.5% [at 11.4 µM] (inactive),–
CC(=O)OCC1=C(C(=O)[O-])N2C(=O)[C@@H](NC(=O)CCC[C@@H](N)C(=O)[O-])[C@@H]2SC1.[Zn+2],-15.5% (inactive),–
CCOC(C(=O)OCCCN(CC)CC)(c1ccccc1)c1ccccc1,-28.3% (inactive),–
COc1ccccc1CN1CCCC2(CCN(C(=O)Oc3ccccc3)CC2)C1,-8.9% (inactive),–
CC[C@]1(OC(=O)CN)C(=O)OCc2c1cc1n(c2=O)Cc2cc3ccccc3nc2-1,17% [at 11.4 µM] (inactive),–
Cc1c(OCC(F)(F)F)ccnc1CS(=O)c1nc2ccccc2[nH]1 (stereo unspecified),–,0.1 µM (active)
